Source: ChEMBL document CHEMBL1157539, “Thousands of chemical starting points for antimalarial lead identification” (Nature, 2010)

The compounds below were run on Plasmodium falciparum (assay: GSK_TCMDC: Inhibition of Plasmodium falciparum 3D7 in whole red blood cells, using parasite LDH activity as an index of growth. Test compounds present at 2uM).
Type: functional

Compound	Inhibition [%]
O=c1cc(NCCCNCc2cc(Br)ccc2F)[nH]c2ccccc12	95
Cc1cc2nc(-c3ccc(C(=O)NC4CCN(Cc5ccccc5)CC4)cc3)[nH]c2cc1C	93
COc1ccc(-c2ccc(CNC(=O)c3ccc(Cl)cc3)c(F)c2)cc1CN1CCCN(C)CC1.O=C(O)C(F)(F)F	99
COc1ccc(CCN(C)CCOc2ccc(NC(=O)c3cccc4cc5ccccc5nc34)cc2)cc1OC	100
CN1CCN(c2ccnc3ccc(NC(=O)Nc4ccc5ccccc5c4)cc23)CC1.Cl	100
COC(=O)c1cccc(CNCc2cccc(-c3ccc(-c4nc5cccc(C)c5[nH]4)s3)c2)c1.O=C(O)C(F)(F)F	100
O=C(c1ccc(O)c(-c2cc(Cl)cc(Cl)c2)c1)N1CCCC1	90
Cc1cccc2nc(-c3cccc(-c4ccc(NC(=O)c5cnn6cccnc56)cc4)c3)[nH]c12	100
COc1ccc(-c2nc(NC(=O)Cc3cccc(OC)c3)sc2C)cc1	100
CCC(C)CC(=O)Nc1ccc(OC)c(S(=O)(=O)N[C@@H]2CCN(C#N)C2)c1 (some centres undefined)	94
Cc1cccc(Nc2c(-c3cc(Br)ccc3O)nc3ncccn23)c1	100
N=C(N)NC(=O)Nc1cc(Br)c(Cl)c(Br)c1	100
Br.c1cc(C2=NC3CCCCC3N2)ccc1OCCCCCOc1ccc(C2=NC3CCCCC3N2)cc1 (centres undefined)	100
COc1nc2c(N3CCN(CCNCc4ccc5c(n4)NC(=O)CO5)CC3)ccnc2cc1F.Cl	100
